Measurements: PubChem BioAssay (Tox21)
Results filed as inconclusive are left out. Unmarked numbers belong to inactive results. The call rests on the fitted dose curve; in most records, active means well fitted cell-killing curve with a large enough effect in the repeat runs; inconclusive means weak or mixed curves, or effect the other way; inactive means flat fitted curve, though single readings scatter.
On the % scale 0 is the no-effect control and ±100 the full control effect.

Assay: qHTS RealTime-Glo MT Cell Viability Assay in HEK293 cells - 8 hour (AID 1224887); further: top concentration of the series differs between compounds; nearly all actives have a fitted effect of over 50% in size
Settings: RealTime-Glo luminescence; series mostly up to 76.8 µM; activity change, negative = cytotoxicity: at the top concentration
Description: U.S. Tox21 Program National Center for Advancing Translational Sciences [NCATS] NIH Chemical Genomics Center [NCGC] U.S. Environmental Protection Agency [EPA] National Institutes of Environmental Health Sciences [NIEHS] National Toxicology Program [NTP] U.S. Food and Drug Administration [FDA] Tox21 Assay Overview: Measure of cell viability is critical in the cell-base assay. Analysis of cell viability is necessary for the characterization of cell responses to cytotoxic drugs and environmental stress. A RealTime-Glo MT Cell Viability Assay to monitor cell viability in real time of continues cell culture during 40 hours of compound treatment was used to screen Tox21 10K library compounds in Hek293 cells. The RealTime-Glo MT Cell Viability Assay is a nonlytic, homogeneous, bioluminescent method to measure cell viability in real time using a simple, plate-based method. The assay involves adding NanoLuc luciferase and a cell-permeant prosubstrate to cells in culture. Viable cells reduce the proprietary prosubstrate to generate a substrate for NanoLuc luciferase. This substrate diffuses from cells into the surrounding culture medium, where it is rapidly used by the NanoLuc Enzyme to produce a luminescent signal. The signal correlates with the number of viable cells, making the assay well suited for cytotoxicity studies.
Tox21 Assay Protocol Summary: The mixture of Hek293 cell suspension and reagents were dispensed at 600cells/6 ul/well in 1536-well tissue culture treated black solid bottom plates using a Multidrop dispenser. After the assay plates were incubated at a 37 C/5% CO2 incubator for 5 hours, 23 nL of compounds dissolved in DMSO, positive and negative controls was transferred to the assay plate by a pintool work station. The plates were incubated at 37 C for 40 hours. The luminescence intensity were measured at 0h, 8h, 16h, 24h, 32h and 40h time points using ViewLux plate reader during compound treatment.
For `CO/N=C(\C(=O)O)c1csc(NC(=O)CCl)n1`, the “activity change, negative = cytotoxicity” value was 6.26% [at 35.3 µM].
In the case of `CCCC(=O)C(CC)Sc1ccoc1C` (stereo not given), the “activity change, negative = cytotoxicity” value is reported as -7.13%.
For `O=C(O)P(=O)(O)O`, the “activity change, negative = cytotoxicity” value was 1.63% [at 35.3 µM].
With `CCCCCCCOC(C)=O` the “activity change, negative = cytotoxicity” value was -0.5%.
With `Cc1ccc(O)c(C(=O)c2ccccc2)c1` the “activity change, negative = cytotoxicity” value was -16.6%.
In the case of `CC(CC(=O)Cl)CC(C)(C)C` (stereo not given), the “activity change, negative = cytotoxicity” value is reported as 19.4%.
With `CCC(C)c1nccnc1OC` (stereo not given) the “activity change, negative = cytotoxicity” value was 8.58%.
For `CN(C)CCc1c[nH]c2ccc(CS(=O)(=O)N3CCCC3)cc12`, the “activity change, negative = cytotoxicity” value was 0.637% [at 35.3 µM].
For `CCOC(=O)c1ccc(N(C)C)cc1`, the “activity change, negative = cytotoxicity” value was -6.3%.
In the case of `O=C(c1ccccc1)c1cccc(O)c1`, the “activity change, negative = cytotoxicity” value is reported as -1.07%.
With `N=C(N)N` the “activity change, negative = cytotoxicity” value was 8.9% [at 35.3 µM].
For `O=C(O)COc1ccc2ccccc2c1`, the “activity change, negative = cytotoxicity” value was 11.8%.
With `O=CN1CCCCC1` the “activity change, negative = cytotoxicity” value was 7.85%.
In the case of `O=C[C@@H](O)[C@H](O)[C@H](O)CO`, the “activity change, negative = cytotoxicity” value is reported as -7.12%.
For `C=CC(C)(CCC=C(C)C)OC(=O)C(C)C` (stereo not given), the “activity change, negative = cytotoxicity” value was 2.38%.
With `C=CC(=O)CC` the “activity change, negative = cytotoxicity” value was -2.9%.
In the case of `O=C(O)Cc1c(Cl)ccc(Cl)c1Cl`, the “activity change, negative = cytotoxicity” value is reported as 2.45%.
In the case of `CCC(=O)OCCOc1ccccc1`, the “activity change, negative = cytotoxicity” value is reported as 0.351%.
With `CC(=O)O[C@@H]1CC2C3CCc4cc(OC(=O)c5ccccc5)ccc4C3CCC2(C)[C@H]1OC(C)=O` (stereo not given in full) the “activity change, negative = cytotoxicity” value was -0.201% [at 35.3 µM].
For `CC(=O)OC/C=C(/C)CCC=C(C)C`, the “activity change, negative = cytotoxicity” value was 8.4%.
In the case of `CC(=O)SC[C@@H](C)C(=O)N1CCC[C@H]1C(=O)N[C@@H](Cc1ccccc1)C(=O)O`, the “activity change, negative = cytotoxicity” value is reported as 16.9% [at 35.3 µM].
For `CCCCC(CC)COC(=O)CC#N` (stereo not given), the “activity change, negative = cytotoxicity” value was 1.79%.
In the case of `NNC(=O)CCCCC(=O)NN`, the “activity change, negative = cytotoxicity” value is reported as 0.673%.
For `O=C1c2ccccc2C(=O)N1CO`, the “activity change, negative = cytotoxicity” value was -5.16%.
In the case of `CCCc1ncc(C(=O)O)s1`, the “activity change, negative = cytotoxicity” value is reported as -1.25% [at 35.3 µM].
For `CC(=O)OCC(=O)[C@@]1(O)CC[C@H]2[C@@H]3CCC4=CC(=O)C=C[C@]4(C)[C@H]3[C@@H](O)C[C@@]21C`, the “activity change, negative = cytotoxicity” value was 0.53% [at 35.3 µM].
With `N=C(N)S(=O)O` the “activity change, negative = cytotoxicity” value was 28.9%.
With `C[Si](C)(C)O[Si](O)(O)O` the “activity change, negative = cytotoxicity” value was -6.76%.
In the case of `O=C(O)CCC(=O)Nc1ccc(S(=O)(=O)Nc2nccs2)cc1`, the “activity change, negative = cytotoxicity” value is reported as 0.198% [at 35.3 µM].
For `O=Cc1ccccc1S(=O)(=O)O`, the “activity change, negative = cytotoxicity” value was 1.09%.
With `Cc1cc2c(cc1CC(=O)c1sccc1S(=O)(=O)Nc1onc(C)c1Cl)OCO2` the “activity change, negative = cytotoxicity” value was -16.1% [at 35.3 µM].
With `CCOc1ccccc1OCCN[C@H](C)Cc1ccc(OC)c(S(N)(=O)=O)c1` the “activity change, negative = cytotoxicity” value was -3.08% [at 35.3 µM].
Work on `CN(C)CCCN(C)C` yielded an activity change, negative = cytotoxicity of -0.912% [at 6.97 µM].
In the case of `CCCCNCC`, the “activity change, negative = cytotoxicity” value is reported as -6%.
In the case of `C=COCCCCO`, the “activity change, negative = cytotoxicity” value is reported as 15.4%.
With `CCCCCCCCS(=O)(=O)O` the “activity change, negative = cytotoxicity” value was 2.42%.
For `COC(=O)c1cc(Cl)c(NC(C)=O)cc1OC`, the “activity change, negative = cytotoxicity” value was 11.2% [at 35.3 µM].
In the case of `O=C(O)CCCCCCCCCC(=O)O`, the “activity change, negative = cytotoxicity” value is reported as 3.76%.
With `CC(C)(C)OC(=O)c1ccccc1C(=O)O` the “activity change, negative = cytotoxicity” value was 6.86%.
For `CCCCc1ccc(Cl)cc1`, the “activity change, negative = cytotoxicity” value was 6.31%.
